{
  "source": "the supplement of paper PMC12350171",
  "note": "Structures can show the parent of a compound that is named as a salt. A number with no mark means an inactive call.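 The calls were made as follows: active = AUC significantly below DMSO controls by Student t-fit with adjusted P under 0.01; inactive = not significantly reduced.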",
  "data": [
    {"system": "Haemophilus parainfluenzae", "assay": "growth AUC normalised to DMSO control (fraction of control); higher = less growth inhibition, active = hit call of the paper", "settings": "20 µM", "procedure,_shortened": "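Hemin and NAD were added to the medium for Haemophilus parainfluenzae. All pathogens, after two anaerobic passages, were inoculated at a starting OD578 of 0.01 into pre-reduced mGAM plates with 20 μM compound and 1% DMSO under breathable seals, and OD578 was read hourly for 24 h in three biological replicates. AUC of each growth curve was obtained with the trapezoidal rule up to the exponential-to-stationary transition and normalised to DMSO controls from the same plate.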", "values": [
      {"smiles": "C[n+]1ccccc1/C=N/O", "note": "[Pralidoxime chloride]", "growth AUC normalised to DMSO control": 0.915},
      {"smiles": "NC(N)=Nc1nc(CSCC/C(N)=N/S(N)(=O)=O)cs1", "note": "[Famotidine]", "growth AUC normalised to DMSO control": 0.975},
      {"smiles": "CN(C)CCOC(c1ccc(Cl)cc1)c1ccccn1", "note": "(stereo not given) [Carbinoxamine maleate salt]", "growth AUC normalised to DMSO control": 1.08},
      {"smiles": "CC(=O)NCCCS(=O)(=O)O", "note": "[Acamprosate calcium]", "growth AUC normalised to DMSO control": 0.988},
      {"smiles": "CCN1CCC[C@H]1CNC(=O)c1c(OC)ccc(Br)c1OC", "note": "[Remoxipride hydrochloride]", "growth AUC normalised to DMSO control": 1.04},
      {"smiles": "COc1ccc(C(=O)c2ccccc2O)c(O)c1", "note": "[Dioxybenzone]", "growth AUC normalised to DMSO control": 0.992},
      {"smiles": "CCCCOC(=O)c1ccc(O)cc1", "note": "[Butylparaben]", "growth AUC normalised to DMSO control": 0.97},
      {"smiles": "CN(C)CCCSC(=N)N", "note": "[Dimaprit dihydrochloride]", "growth AUC normalised to DMSO control": 1.01},
      {"smiles": "C[C@@H]1C[C@H]2[C@@H]3CCC4=CC(=O)C=C[C@]4(C)[C@@]3(Cl)[C@@H](O)C[C@]2(C)[C@@]1(OC(=O)c1ccco1)C(=O)CCl", "note": "[Mometasone furoate]", "growth AUC normalised to DMSO control": 1.05},
      {"smiles": "O=C(NCCN1CCOCC1)c1ccc(Cl)cc1", "note": "[Moclobemide]", "growth AUC normalised to DMSO control": 0.971},
      {"smiles": "OCc1cc(C(O)CNCCCCCCOCCCCc2ccccc2)ccc1O", "note": "(stereo not given) [Salmeterol]", "growth AUC normalised to DMSO control": 0.962},
      {"smiles": "CCC1(c2ccccc2)NC(=O)N(C)C1=O", "note": "(stereo not given) [Mephenytoin]", "growth AUC normalised to DMSO control": 1.04},
      {"smiles": "O=C(N/N=C/c1ccc([N+](=O)[O-])o1)c1ccc(O)cc1", "note": "[Nifuroxazide]", "growth AUC normalised to DMSO control": "0.532 (active)"},
      {"smiles": "CN1CCc2cccc3c2[C@H]1Cc1ccc(O)c(O)c1-3", "note": "[R(-) Apomorphine hydrochloride hemihydrate]", "growth AUC normalised to DMSO control": 1.05},
      {"smiles": "CC(Cc1cccc(C(F)(F)F)c1)NCCOC(=O)c1ccccc1", "note": "(stereo not given) [Benfluorex]", "growth AUC normalised to DMSO control": 0.93},
      {"smiles": "CN(C)CCC(c1ccc(Cl)cc1)c1ccccn1", "note": "(stereo not given) [Chlorpheniramine maleate]", "growth AUC normalised to DMSO control": 0.995},
      {"smiles": "CCN(CC)C(=O)/C(C#N)=C/c1cc(O)c(O)c([N+](=O)[O-])c1", "note": "[Entacapone]", "growth AUC normalised to DMSO control": 1.06},
      {"smiles": "NCCCC[C@H](N[C@@H](CCc1ccccc1)C(=O)O)C(=O)N1CCC[C@H]1C(=O)O", "note": "[Lisinopril]", "growth AUC normalised to DMSO control": 0.992},
      {"smiles": "CC(=O)/N=c1/sc(S(N)(=O)=O)nn1C", "note": "[Methazolamide]", "growth AUC normalised to DMSO control": 1},
      {"smiles": "CC[C@]12CCCN3CCc4c(n(c5ccccc45)[C@@](O)(C(=O)OC)C1)[C@@H]32", "note": "[Vincamine]", "growth AUC normalised to DMSO control": 0.98},
      {"smiles": "CNCCC=C1c2ccccc2C=Cc2ccccc21", "note": "[Norcyclobenzaprine]", "growth AUC normalised to DMSO control": 0.91},
      {"smiles": "c1ccc2c(CC3=NCCN3)cccc2c1", "note": "[Naphazoline hydrochloride]", "growth AUC normalised to DMSO control": 1.01},
      {"smiles": "CC1(C)S[C@@H]2[C@H](NC(=O)[C@H](C(=O)O)c3ccsc3)C(=O)N2[C@H]1C(=O)O", "note": "[Ticarcillin sodium]", "growth AUC normalised to DMSO control": "0.0663 (active)"},
      {"smiles": "Oc1c(Cl)cc(Cl)c2cccnc12", "note": "[Chloroxine]", "growth AUC normalised to DMSO control": "0.114 (active)"},
      {"smiles": "CC(=O)Oc1ccccc1C(=O)O", "note": "[Acetylsalicylic acid]", "growth AUC normalised to DMSO control": 1.08},
      {"smiles": "O=C(O)Cc1ccc(-c2ccccc2)cc1", "note": "[Felbinac]", "growth AUC normalised to DMSO control": 0.948},
      {"smiles": "O=c1cc(-c2ccc(O)c(O)c2)oc2cc(O)cc(O)c12", "note": "[Luteolin]", "growth AUC normalised to DMSO control": 1.02},
      {"smiles": "NC(=O)N1c2ccccc2CC(=O)c2ccccc21", "note": "[Oxcarbazepine]", "growth AUC normalised to DMSO control": 0.954},
      {"smiles": "CC(C)(C)C(=O)OCOC(=O)[C@@H]1N2C(=O)[C@@H](/N=C/N3CCCCCC3)[C@H]2SC1(C)C", "note": "[Pivmecillinam hydrochloride]", "growth AUC normalised to DMSO control": 0.825},
      {"smiles": "C[C@H]1C[C@H]2[C@@H]3CCC4=CC(=O)C=C[C@]4(C)[C@@]3(F)[C@@H](O)C[C@]2(C)[C@@]1(O)C(=O)CO", "note": "[Betamethasone]", "growth AUC normalised to DMSO control": 0.974},
      {"smiles": "C[C@@H]1CCC[C@H](C)N1NC(=O)c1ccc(Cl)c(S(N)(=O)=O)c1", "note": "[Clopamide]", "growth AUC normalised to DMSO control": 0.984},
      {"smiles": "CC/C(=C(\\c1ccccc1)c1ccc(OCCN(C)C)cc1)c1ccccc1", "note": "[Tamoxifen citrate]", "growth AUC normalised to DMSO control": 0.997},
      {"smiles": "CCN(CC)CCOC(=O)c1ccc(N)cc1", "note": "[Procaine hydrochloride]", "growth AUC normalised to DMSO control": 1},
      {"smiles": "O=C1c2c(O)cccc2Cc2cccc(O)c21", "note": "[Anthralin]", "growth AUC normalised to DMSO control": 1.39},
      {"smiles": "CCCCC1C(=O)N(c2ccccc2)N(c2ccc(O)cc2)C1=O", "note": "(stereo not given) [Oxyphenbutazone]", "growth AUC normalised to DMSO control": 1.08}
    ]}
  ]
}
